Results published in PubChem BioAssay (Tox21).
Where “and” joins values, the source holds several entries; their conditions need not be identical. Equal values may be shown once. Records with an inconclusive call do not appear. Where a call stands in place of a potency, no number is given. Calls of active or inactive are those of the source. The call rests on the fitted dose curve; in most records, active means well fitted cell-killing curve with a large enough effect in the repeat runs; inconclusive means weak or mixed curves; inactive means flat fitted curve, though single readings scatter.

test: qHTS RealTime-Glo MT Cell Viability Assay in HepG2 cells - 32 hour (AID 1224877); conditions: RealTime-Glo luminescence; series mostly up to 76.8 µM; further: nearly all actives have a fitted effect of over 55% in size
From the text: U.S. Tox21 Program National Center for Advancing Translational Sciences [NCATS] NIH Chemical Genomics Center [NCGC] U.S. Environmental Protection Agency [EPA] National Institutes of Environmental Health Sciences [NIEHS] National Toxicology Program [NTP] U.S. Food and Drug Administration [FDA] Tox21 Assay Overview: Measure of cell viability is critical in the cell-base assay. Analysis of cell viability is necessary for the characterization of cell responses to cytotoxic drugs and environmental stress. A RealTime-Glo MT Cell Viability Assay to monitor cell viability in real time of continues cell culture during 40 hours of compound treatment was used to screen Tox21 10K library compounds in HepG2 cells. The RealTime-Glo MT Cell Viability Assay is a nonlytic, homogeneous, bioluminescent method to measure cell viability in real time using a simple, plate-based method. The assay involves adding NanoLuc luciferase and a cell-permeant prosubstrate to cells in culture. Viable cells reduce the proprietary prosubstrate to generate a substrate for NanoLuc luciferase. This substrate diffuses from cells into the surrounding culture medium, where it is rapidly used by the NanoLuc Enzyme to produce a luminescent signal. The signal correlates with the number of viable cells, making the assay well suited for cytotoxicity studies.
Tox21 Assay Protocol Summary: The mixture of HepG2 cell suspension and reagents were dispensed at 600cells/6 ul/well in 1536-well tissue culture treated black solid bottom plates using a Multidrop dispenser. After the assay plates were incubated at a 37 C/5% CO2 incubator for 5 hours, 23 nL of compounds dissolved in DMSO, positive and negative controls was transferred to the assay plate by a pintool work station. The plates were incubated at 37 C for 40 hours. The luminescence intensity were measured at 0h, 8h, 16h, 24h, 32h and 40h time points using ViewLux plate reader during compound treatment.
Potency means the concentration at half of the fitted maximal effect.

Row | Compound | Potency
1 | OCC1CO1 (stereo not given) | inactive
2 | CN1CC[C@]23c4c5ccc(O)c4O[C@H]2[C@@H](O)C=C[C@H]3[C@H]1C5 | inactive
3 | CCOP(=S)(OCC)SCSc1cc(Cl)ccc1Cl | inactive
4 | CC1(C)[C@H](C(=O)O[C@H](C#N)c2cccc(Oc3ccccc3)c2)[C@@H]1C=C(Br)Br | inactive
5 | CCOC(=O)C1OC1(C)c1ccccc1 (stereo not given) | inactive
6 | NC(=O)CF | inactive
7 | Cc1cccc(C)c1NC1=NCCCS1 | inactive
8 | O=C(Cc1ccccc1)c1ccccc1 | inactive
9 | Nc1ccccc1C(=O)OCCc1ccccc1 | inactive
10 | C=CC(=O)NC(C)(C)CC(C)=O | inactive
11 | CCC1CCC(=O)O1 (stereo not given) | inactive
12 | CC(C)(C)NCC(O)c1cc(Cl)c(N)c(C(F)(F)F)c1 (stereo not given) | inactive
13 | CCOC(=O)NC(O)C(Cl)(Cl)Cl (stereo not given) | inactive
14 | ClCc1ccccc1Cl | inactive
15 | CC(O)CN1CCN(CC(=O)[O-])CCN(CC(=O)[O-])CCN(CC(=O)[O-])CC1.[Gd+3] (stereo not given) | inactive
16 | CC(C)(C#N)C(C)(C)C#N | inactive
17 | CC(C)(C)OOC(C)(C)CCC(C)(C)OOC(C)(C)C | inactive
18 | COCc1cnc(C2=NC(C)(C(C)C)C(=O)N2)c(C(=O)O)c1 (stereo not given) | inactive
19 | CC(C)C1(C)N=C(c2ncccc2C(=O)O)NC1=O (stereo not given) | inactive
20 | CC(CC(C(N)=O)(c1ccccc1)c1ccccc1)N(C)C (stereo not given) | inactive

Row | Compound | Potency
21 | CCSCc1ccccc1OC(=O)NC | inactive
22 | CC(C)(C)c1ccc(CCOc2ncnc3ccccc23)cc1 | inactive
23 | C=CCOC(=O)C(C)(C)OC(=O)c1cc(-n2c(=O)cc(C(F)(F)F)n(C)c2=O)ccc1Cl | inactive
24 | O=C(O)COc1cc(Cl)c(Cl)cc1Cl | inactive
25 | Cc1nnc(-c2ccccc2)c(=O)n1N | inactive
26 | C1CCNCC1 | inactive
27 | COP(=O)(OC)OC(Br)C(Cl)(Cl)Br (stereo not given) | inactive
28 | CCCCC(CC)CO[N+](=O)[O-] (stereo not given) | inactive
29 | O=C=NC1CCCCC1 | inactive
30 | Cc1nc(N(C)C)nc(OC(=O)N(C)C)c1C | inactive
31 | C#CC(O)(C=CCl)CC (stereo not given) | inactive
32 | CCc1ccccc1N | inactive
33 | CCCCCCCCCCCCN(C)C | inactive
34 | O=C(N/N=C/c1ccc([N+](=O)[O-])o1)c1cc([N+](=O)[O-])cc([N+](=O)[O-])c1O | inactive
35 | CCCC[P+](CC)(CCCC)CCCC (tested in a mixture with another compound) | inactive
36 | CN(C)c1ccc(N=O)cc1 | 34.7 µM (active)
37 | C#C[C@]1(O)CC[C@H]2[C@@H]3CCC4=CC(=O)CCC4=C3C=C[C@@]21CC | inactive
38 | O=C(NC(=O)c1cc(F)c(F)cc1Cl)Nc1cc(F)ccc1N1CCC(C(=O)O)CC1 | inactive
39 | CCCCCCCCCCCC[N+](C)(C)CCOc1ccccc1 | 19.5 µM (active) and 7.56 µM (active)
40 | CC[N+]1(CCOC(=O)C(O)(c2ccccc2)c2ccccc2)CCCCC1 | inactive
